Consider 15 molecules from PubChem BioAssay.

Each structure is given as a SMILES string.

The experiment concerns the target Carbonic anhydrase 2 (Homo sapiens) (UniProt P00918). The experiment in a line: compounds binding carbonic anhydrase 2 – biochemical, small-molecule microarray, Alexa647-labelled CAII, profiling panel (AID 1122). Particulars: CAII-A647 binding fluorescence, higher = more signal.
In turn, `CN1C(=O)C2C=CC(C(O)c3ccccn3)N(N(c3ccccc3)c3ccccc3)C2C1=O` (stereo not given) yielded a composite z-score of 0.822.

With `C[N+](C)(C)CCCCCCNC(=O)[C@H]1C[C@H]2C(=O)NCC(=O)N2[C@H]1c1ccc(O)cc1`, the composite z-score is 0.422.

Take `CCCC[C@@H]1C[C@H]1[C@@H](NC(=O)c1cccs1)c1ccc(C(F)(F)F)cc1`: the composite z-score is -0.195.

Take `COc1ccc(CCN2C(=O)[C@@]3(Cc4ccccc42)c2ccccc2C(=O)N(Cc2ccccc2OC)[C@H]3c2ccc(CO)cc2)cc1`: the composite z-score came to 0.162.

As to `C[C@@H]1NC(=O)[C@@]23C(=O)N[C@@H](Cc4ccccc4)C2[C@H](C)[C@@]2(C)O[C@H]2C3/C=C/C/C=C\CNC(=O)[C@@H]2CCCN2C1=O` (stereo not given in full), the composite z-score was 0.742.

In the case of `C=C(/C(=C/C[C@H](OC(C)=O)c1cccc(OCCO)c1)c1cnc2ccccc2c1)C(C)C`, the composite z-score came out at 0.547.

As to `[N-]=[N+]=NCc1ccccc1[C@H]1OC(c2ccc(OCCCO)cc2)=N[C@@]1(CCS(=O)(=O)c1ccccc1)C(=O)NCC(O)CO` (stereo not given in full), the composite z-score is 0.736.

In the case of `Cc1cc(C)cc(N2C(=O)CSC2c2cccc([N+](=O)[O-])c2)c1` (stereo not given), the composite z-score was 0.621.

For the molecule `COCCOC(=O)N1C(=O)[C@@]2(c3cc(C#CC4(O)CCCCCC4)ccc31)[C@H](c1ccc(O)cc1)N1[C@H](c3ccccc3)[C@H](c3ccccc3)OC(=O)[C@H]1[C@@H]2C(=O)NC[C@H](O)c1ccccc1`, the composite z-score is 0.522.

The molecule `COC(=O)c1cn(C[C@@H](Cc2ccccc2)NC(=O)N[C@H](CO)CCc2oc(C(C)=O)c(C(=O)OC)c2C(=O)OC)nn1` showed a composite z-score of 0.182.

Molecule `COC(=O)[C@@]1(Cc2ccccc2)[C@H]2c3cc(C(=O)N(C)C)n(Cc4c(CO)[nH]cc(C)c4=O)c3C[C@H]2CN1C(=O)c1ccccc1` gave a composite z-score of 0.777.

Turning to `CC(=O)NCCCC[C@@H]1NC(=O)[C@@H]2C[C@H](C(=O)NCCCC[N+](C)(C)C)[C@H](c3ccc(O)cc3)N2C1=O`, the composite z-score was determined as 0.514.

In turn, `COc1ccc([Si](C)(C)[C@@H]2[C@@H](CC(=O)N3Cc4ccccc4C[C@H]3CO)O[C@]3(C(=O)N(C)c4ccccc43)[C@H]2C)cc1` registered a composite z-score of 0.723.

Take `COCCOC(=O)N1C(=O)[C@@]2(c3cc(C#CC4=CCCCC4)ccc31)[C@H](C(N)=O)[C@H]1C(=O)O[C@H](c3ccccc3)[C@H](c3ccccc3)N1[C@@H]2c1ccccc1OCCO`: the composite z-score turned out to be 0.652.

Take `COC(=O)[C@@]1(Cc2ccc(OC)cc2)[C@@H]2C(=CC(=O)[C@H]2CC(=O)C(=O)N(C)C)CN1C(=O)c1ccccc1`: the composite z-score is 0.777.
